Only some compounds are listed: those with a hit (about 7.5% of all), similar ones and a draw of the others.
Rab9 promoter act: activates the Rab9 promoter. Huh7 Rab9 promoter-luciferase reporter, luminescence, 24 h. Potency, µM (series often up to 9.22 µM), hits mostly activators. 320,000 compounds, 2.8% hits; further: nearly all actives have a fitted effect of over 60% in size
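Luminescence from Amplite-detected luciferase (10 minutes, ambient) reports Rab9 promoter activation. Before that, stable Rab9-luciferase Huh7 cells (1500/well, reduced-serum OP-MEM I plus 10% FBS) were exposed to compound for 24 hours at 37C.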
ELG1 genotox: induces genotoxicity in HEK293T cells with luciferase-tagged ELG1; HEK293T ELG1-luciferase reporter, luminescence, 16 h; Potency, µM (doses to about 46 µM), most hits filed as activators; 330,000 compounds, 1.3% hits; further: nearly all actives have a fitted effect of over 60% in size
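Reporter readout depends on ELG1 protein level, which increases with genetic stress. After 16 hr compound exposure at 37 °C, luciferase activity was quantified using ONE-Glo.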
NPC1 prom act: activates the NPC1 promoter | AID 485313 | 320,000 compounds, 2.4% hits | Potency, µM (doses to about 9.22 µM), usual class: activators | Huh7 NPC1 promoter luciferase reporter, 24 h; further: nearly all actives have a fitted effect of over 60% in size
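Stably transfected Huh7 (NPC1 promoter→luciferase), 1500 cells/well in Opti-MEM + 10% FBS, 2 h settle, then compound 24 h at 37 °C. Luminescence after 10 min with Amplite reagent.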
FLuc counter: firefly luciferase modulation, counter-screen for miR-21 project. P08659. purified FLuc, Km substrates, luminescence inhibition. 360,000 compounds, 6.9% hits. Potency, µM (series often up to 57.5 µM), actives largely listed as inhibitors; further: nearly all actives have a fitted effect of over 55% in size
Target sequence (P08659 whole entry, looked up): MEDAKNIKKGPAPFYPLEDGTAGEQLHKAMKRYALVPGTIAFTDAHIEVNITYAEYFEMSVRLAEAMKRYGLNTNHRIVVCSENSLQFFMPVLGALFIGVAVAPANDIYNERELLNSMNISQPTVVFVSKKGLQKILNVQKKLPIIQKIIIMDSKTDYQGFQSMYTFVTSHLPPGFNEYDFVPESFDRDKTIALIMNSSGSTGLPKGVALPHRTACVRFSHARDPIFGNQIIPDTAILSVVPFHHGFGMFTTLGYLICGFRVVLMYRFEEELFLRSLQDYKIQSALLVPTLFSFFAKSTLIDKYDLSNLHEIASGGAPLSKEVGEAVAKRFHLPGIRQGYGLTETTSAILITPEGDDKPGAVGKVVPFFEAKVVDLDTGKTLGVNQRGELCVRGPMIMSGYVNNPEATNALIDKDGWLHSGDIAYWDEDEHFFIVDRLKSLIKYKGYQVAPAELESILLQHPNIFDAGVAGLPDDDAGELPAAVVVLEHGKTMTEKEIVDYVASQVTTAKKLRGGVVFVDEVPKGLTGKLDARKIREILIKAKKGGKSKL
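Purified P. pyralis luciferase (10nM final) with 10uM D-luciferin and 10uM ATP (Km levels) in 50mM Tris acetate pH 7.5, 10mM Mg acetate, 0.01% Tween-20, 0.05% BSA; qHTS 6-point titration, ~60 µM downward; luminescence read.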
SMN2 splice enh: SMN2 splice variant enhancement. Potency, µM (titrated, usually from 46.1 µM), usual class: activators. HEK293 SMN2-luciferase splicing reporter, luminescence, 30-36 h. 210,000 compounds, 2.8% hits. AID 1458; further: nearly all actives have a fitted effect of over 55% in size
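HEK293 cells carry an SMN2 minigene-luciferase reporter in which exon 7 inclusion puts luciferase in frame. Cells were seeded at 2000 cells/well, attached for 10-12 hours, then exposed to compounds for 30-36 hours at 37C before ONE-Glo luminescence.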
Numbers stand for hits; . = inactive; ? = inconclusive; / = no result given; [ ] = dose if it differs, or a comment. The call rests on the fitted dose curve; in most records, active means well fitted curve in the direction sought with a large enough effect; inconclusive means small, poorly fitted or top-dose-only effect, or another doubt; inactive means no such curve, though single readings can be large; an effect the other way counts as inactive or inconclusive.

SMILES | Rab9 promoter act | ELG1 genotox | NPC1 prom act | FLuc counter | SMN2 splice enh
CCCn1c(=O)c2ccccc2n2c(SCC(=O)c3cc(C)n(CC4CCCO4)c3C)nnc12 (stereo unspecified) | . | . | . | . | .
Cc1cc(C(=O)N/N=C/c2ccncc2)c(C)o1 | . | . | . | ? | /
COc1ccc(NC(=O)c2cc(-c3cccs3)on2)cc1 | . | 16.4µM | . | ? | /
Cc1c(C(=O)OCC(C)C)[nH]c2c1C(=O)CC(c1cccs1)C2 (stereo unspecified) | . | . | . | . | .
CC1CN(C(=O)Nc2ccc3snnc3c2)c2ccccc21 (stereo unspecified) | . | ? | . | 19µM | ?
Cc1cc(NC(=O)c2c(Cl)cccc2Cl)no1 | . | . | . | . | .
Cc1ccc2scc(N3CCCCC3)c(=O)c2c1 | / | / | / | 0.85µM | /
Oc1ccc(/C=N/NC(=S)N2CCOCC2)cc1 | . | . | . | 7.6µM | .
CCCC1CCC(C2=N/C(=C\c3ccc(OC)c(OC)c3)C(=O)O2)CC1 (stereo unspecified) | . | . | . | . | .
Cc1ccc(-n2c(C)cc(C(=O)COC(=O)c3ccc[nH]c3=O)c2C)cc1C | ? | ? | ? | 6µM | 7.1µM
CCOC(=O)C1=C(C)NC(C)=C(C(=O)OCC)C1C(=O)OCC(=O)NC1(C#N)CCCCC1 | . | . | . | . | /
N#CC(c1ccc(Cl)cc1)(c1ncc(C(F)(F)F)cc1Cl)N1CCOCC1 (stereo unspecified) | . | . | . | . | .
Cc1ccc2nsnc2c1NC(=O)c1sc2ccccc2c1Cl | . | . | . | . | .
Cc1ccn2cc(-c3cccc(S(=O)(=O)N4CC(C)OC(C)C4)c3)nc2c1 (stereo unspecified) | . | . | . | ? | /
Fc1ccccc1/C=N/Nc1ncnc2ccccc12 | 3.2µM | ? | . | 1.7µM | 11µM
Cc1cccc(-c2oc3ccc(-c4ccc5c(c4)OCO5)cc3c2C(=O)OCc2ccc(O)cc2)c1 | . | . | . | . | /
Cc1c(C(=O)NCc2cccnc2)sc2nc(-c3ccccc3)cn12 | ? | ? | . | 24µM | /
CC[C@]1(C(=O)OC)[C@H]2C(=O)N(Cc3ccccc3)C(=O)[C@H]2[C@H]2CN=C(SCC3CC3)N21 | / | . | / | / | /
Cc1ccc(-c2nc3ccccc3o2)cc1NC(=S)NC(=O)/C=C/c1ccco1 | . | . | . | ? | .
CC(C)(C)c1ccc(C(=O)Nc2nnc3n2CCS3)cc1 | / | / | / | 6µM | /
O=C(NNC(=O)C1CCN(C(=O)Nc2ccccc2)CC1)c1ccc([N+](=O)[O-])cc1 | . | . | . | . | /
CC1(C)Oc2ccc3ccc(=O)oc3c2-c2cn[nH]c21 | . | ? | . | . | 14µM
O=C(NNC(=S)NC1CCCCC1)c1sc2ccccc2c1Cl | . | . | . | ? | .
Cc1nn(-c2cccc(C(F)(F)F)c2)c(Cl)c1/C=N/Nc1cccc(C(=O)O)c1 | 0.1µM | 0.41µM | 0.11µM | 1.5µM | 0.4µM
CN(CCc1ccccn1)c1ccc2c(c1)C(=O)c1ccccc1-2 | / | / | / | / | .[9.22 µM]
SMILES | Rab9 promoter act | ELG1 genotox | NPC1 prom act | FLuc counter | SMN2 splice enh
Brc1ccc2oc3c(N4CCOCC4)ncnc3c2c1 | ? | . | ? | 15.1µM | .
O=C(Nc1nnc(SCc2ccccc2)s1)c1cc2c(s1)CCCC2 | . | ? | . | ? | .
CCOC(=O)c1cccc(NC(=O)c2cc(C)nc3c2c(C)nn3-c2ccc(C)cc2)c1 | / | / | / | . | /
O=C(Nc1ccc(Cc2ccncc2)cc1)c1ccco1 | ? | . | ? | 19µM | .
Cc1cccc(/C(N)=N/OC(=O)CCCc2ccccc2)c1 | . | ? | . | 9.5µM | /
[O-]/[N+](=C\C=C\c1ccccc1)c1ccccc1 | 1.8µM | ? | 2.5µM | 4.8µM | /
Cc1ccc(S(=O)(=O)Nc2ccccc2C(=O)N2CCOCC2)cc1 | . | . | . | . | /
COc1ccc(NC(=O)c2cc(-c3cc(C)ccc3O)n[nH]2)cc1Cl | . | . | . | . | .
Cc1ccc(NC(=O)Cn2c(=O)n(-c3ccc(Cl)c(Cl)c3)c(=O)c3c(C)c(C)sc32)c(C)c1 | / | / | / | . | .
COc1cc(/C=C/C(=O)c2ccc(C)cc2)ccc1OCC#N | . | . | . | 17µM | .
COC(=O)Cc1ccc(NC(=S)NCCO)cc1 | . | . | . | . | /
CC(C)c1ccc(NC(=O)NN2CCOCC2)cc1 | 3.55µM | 16.4µM | 3.16µM | 26.9µM | 12.6µM
CSc1ccc(CN(C)C(=O)c2cc3ccccc3o2)cc1 | . | . | . | 17µM | /
CCC(C)NCCOCCSc1ccc(Cl)cc1 (stereo unspecified) | . | . | . | . | .
O=C(Nc1ncc(Cc2ccccc2)s1)c1cccs1 | 0.5µM | ? | 1.3µM | 1.1µM | 4.5µM
COc1cccc(NC(=O)NCc2ccccc2F)c1 | ? | ? | . | 16.9µM | .
CC(=O)Nc1ccc2nc(-c3ccccc3)cn2c1 | 1.12µM | 5.8µM | 1µM | 2.13µM | 2.51µM
CCOC(=O)c1ccc(Oc2c(C)oc3cc(OS(C)(=O)=O)ccc3c2=O)cc1 | . | . | . | . | /
O=C1CN(C(=O)c2ccc(Cl)cc2Cl)C(c2ccc(F)cc2)c2cc(F)ccc2N1 (stereo unspecified) | / | / | / | . | .
COc1ccc(-c2nc3cc(C)ccn3c2NCc2ccc3c(c2)OCO3)cc1 | ? | . | . | 17µM | /
Cc1ccc(NC(=O)c2ccc3ccccc3n2)cc1S(=O)(=O)N(C)C | 2.8µM | ? | ? | 4.3µM | 22µM
COC(=O)CCCNC(=O)c1ccc2oc(CCCc3ccccc3)nc2c1 | ? | . | . | ? | /
COC(=O)c1c(NC(=O)c2ccco2)sc(C(=O)Nc2ccc(F)cc2)c1C | 1.58µM | ? | 1.58µM | . | ?
O=C(CSc1nnc(-c2cccnc2)o1)Nc1ccccn1 | 4µM | 7.3µM | 3.2µM | . | 13µM
Cc1ccc(C)c(N2N=C(C(=O)Nc3cccnc3)CCC2=O)c1 | . | . | . | . | /
SMILES | Rab9 promoter act | ELG1 genotox | NPC1 prom act | FLuc counter | SMN2 splice enh
CC1(C)CC(NS(=O)(=O)c2ccc(C(C)(C)C)cc2)CC(C)(C)N1 | . | . | . | . | /
CCOC(=O)c1ccc(N2C(=O)c3[nH]nc(-c4ccccc4)c3C2c2ccc(CC)cc2)cc1 (stereo unspecified) | / | / | / | . | .
CC(=O)c1c(C)nn(-c2ccccc2)c1C | . | . | . | . | /
CC(C)c1ccc(NC(=S)NNC(=O)c2cccnc2)cc1 | . | . | . | 10.7µM | .
COc1ccc2nc(NC(=O)CN(C)S(=O)(=O)c3cccs3)sc2c1 | . | . | . | 17µM | .
Cc1[nH]n(-c2ccccc2)c(=O)c1N=Nc1cccc([N+](=O)[O-])c1 | . | . | . | 13µM | /
CCOC(=O)C1CCCN(C(=O)c2ccc(NC(=O)c3nsc4ccccc34)cc2)C1 (stereo unspecified) | / | / | / | 12µM | /
COc1ccc(CSc2nc3ccccc3[nH]2)cc1 | 0.5µM | ? | 0.4µM | 1.5µM | ?
CCC(=O)N/N=C/c1ccc(-c2ccc(Cl)cc2)o1 | . | . | . | 15µM | /
